Inconclusive results are not listed. Activity calls are given as the source filed them. The call rests on the fitted dose curve; in most records, active means well fitted inhibition curve with a large enough effect; inconclusive means small, poorly fitted or top-dose-only effect; inactive means flat fitted curve, though single readings scatter.
Assays:
Experiment in all cases: qHTS profiling for inhibitors of Plasmodium falciparum proliferation (AID 504749); further: nearly all actives have a fitted effect of over 60% in size
Details in all cases: P. falciparum in erythrocytes, SYBR Green DNA, 72 h; series mostly up to 28.7 µM
7G8 = tested on: 7G8
How it was run: (§1)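 Fluorescence of SYBR Green-bound parasite DNA, read at 485/535 nm, served as the growth measure. Infected erythrocytes were cultured with compound 72 h; artemisinin (0.29 uM) and DMSO wells defined the normalization range.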

ATS95 = tested on: ATS95
How it was run: as §1

C2A = tested on: C2A
How it was run: as §1

CP237 = tested on: CP237
How it was run: as §1

CP238 = tested on: CP238
How it was run: as §1

CP262 = tested on: CP262
How it was run: as §1

CP265 = tested on: CP265
How it was run: as §1

CP266 = tested on: CP266
How it was run: as §1

CP268 = tested on: CP268
How it was run: as §1

CP269 = tested on: CP269
How it was run: as §1

CP305 = tested on: CP305
How it was run: as §1

CP325 = tested on: CP325
How it was run: as §1

CP329 = tested on: CP329
How it was run: as §1

DIV30 = tested on: DIV30
How it was run: as §1

Dd2 = tested on: Dd2
How it was run: as §1

ECU = tested on: ECU
How it was run: as §1

GB4 = tested on: GB4
How it was run: as §1

HB3 = tested on: HB3
How it was run: as §1

P93_24 = tested on: P93_24
How it was run: as §1

PAD = tested on: PAD
How it was run: as §1

Measured: Potency

CN1[C@H]2CC(OC(=O)[C@H](CO)c3ccccc3)C[C@H]1[C@H]1O[C@H]12 (stereo not given in full)
inactive: all assays above

Reference: PubChem BioAssay (NCATS)
